# Experimental data as given in PubChem BioAssay AID651658 (Broad Institute, 2012).
# The campaign covered roughly 340,000 compounds. About 5,100 (1.5%) were called active.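 The calls were made as follows: active = mean Tm shift, scaled 0 neutral to 100 positive control, at about 1.3% or above, every replicate too (limit read from the data); inconclusive = no clear call, values can overlap the other calls; inactive = the rest.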 What follows is part of a selection rich in actives, with near analogues and random picks from the rest.
# Molecular target: Fibroblast growth factor 22 (Homo sapiens) (UniProt Q9HCT0)
# Sequence (Q9HCT0 whole entry, looked up): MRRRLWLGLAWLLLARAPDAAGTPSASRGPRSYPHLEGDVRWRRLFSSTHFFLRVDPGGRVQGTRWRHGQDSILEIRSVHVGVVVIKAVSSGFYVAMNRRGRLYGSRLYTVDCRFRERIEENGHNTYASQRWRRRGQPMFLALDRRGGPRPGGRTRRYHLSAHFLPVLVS
# Assay: FGF22 ligand-induced thermal stabilization – biophysical, thermal shift, single point, FGF22 synaptogenesis inhibitor project, primary screen (AID 651658)
# Details: recombinant FGF22 thermal shift, SYPRO orange fluorescence; at 9.99 µM; stronger effect = higher value; percent of sucrose octasulfate shift, DMSO zero
row,Structure (SMILES),"activity (Tm shift, normalised)"
1,OCCC1CN(Cc2ccc(Oc3ncccn3)cc2)CCN1CCc1ccccc1 (stereo unspecified),0.032% (inactive)
2,O=C(C[C@H]1CC[C@H]2[C@@H](COC[C@H](O)CN2S(=O)(=O)c2cccc(Cl)c2)O1)Nc1ccccc1,1.27% (active)
3,COC(=O)c1c(C)[nH]c(C)c1-c1ccc([N+](=O)[O-])cc1,0.028% (inactive)
4,CCCNS(=O)(=O)c1ccc(CCC(=O)N2CCCC2)cc1,43% (active)
5,O=C(C[C@H]1C[C@H]2c3cc(NC(=O)Nc4ccc(F)cc4)ccc3O[C@H]2[C@@H](CO)O1)NCC1CC1,-0.077% (inactive)
6,COc1cc(CN(C)Cc2nc3cc(C(F)(F)F)ccc3c(=O)[nH]2)ccc1OC(F)F,-0.382% (inactive)
7,O=C(CSc1ccccc1F)NC1CCS(=O)(=O)C1 (stereo unspecified),43% (active)
8,CCCNCc1cc(OCC)c(OCC(=O)Nc2ccccc2)cc1Br,44% (active)
9,Cn1cc(C(=O)c2ccc(Cl)cc2Cl)cc1C(=O)NN,-0.308% (inactive)
10,C[C@H]1CN([C@@H](C)CO)C(=O)Cc2cc(NC(=O)Cc3cn(C)c4ccccc34)ccc2O[C@H]1CN(C)Cc1ccccc1,1.01% (inactive)
11,Cc1ccc(S(=O)(=O)N[C@H]2CC[C@H](CC(=O)O)O[C@H]2CO)cc1,0.52% (inactive)
12,O=C(c1ccccc1F)N1CC(=O)N2[C@H](C1)[C@H](c1ccc(-c3ccc(F)cc3)cc1)[C@@H]2CO,1.26% (active)
13,O=C(C1CCCCC1)N1CC2(C1)[C@H](c1ccccc1)[C@@H](CO)N2CCC(F)(F)F,-0.014% (inactive)
14,CC(C)=CCc1c(O)c(CC=C(C)C)c2occ(-c3ccc(O)cc3)c(=O)c2c1O,0.178% (inactive)
15,COCC(=O)N1CC2(CN(C(=O)c3cccnc3)C2)c2c([nH]c3cc(OC)ccc23)[C@H]1CO,-0.173% (inactive)
16,COc1ccc2c3c(n(C)c2c1)[C@@H](CO)N(C(=O)Nc1ccc(F)cc1)CC31CCN(C(=O)c2cccnc2)CC1,-0.306% (inactive)
17,CN1c2ccc(C3=CCCCC3)cc2[C@@H]2[C@@H](CCN2S(=O)(=O)c2ccccc2F)[C@H]1CO,-0.132% (inactive)
18,COc1ccccc1-c1cnc2c(c1)C(=O)N([C@@H](C)CO)C[C@@H](C)[C@@H](CN(C)C(=O)c1cccnc1)O2,-0.285% (inactive)
19,O=S(=O)(ON(c1ccccc1)S(=O)(=O)c1ccccc1)c1ccccc1,1.68% (active)
20,CN1CCN(/N=C/c2ccc(-c3ccc([N+](=O)[O-])cc3)o2)CC1,42.9% (active)
21,Cc1cc(C)cc(N2C(=O)CSC2c2cccc([N+](=O)[O-])c2)c1 (stereo unspecified),-0.058% (inactive)
22,Cc1ccc(C(C[N+](=O)[O-])c2c(C)cc3ccccn23)cc1 (stereo unspecified),43.8% (active)
23,CCN(CC)S(=O)(=O)c1ccc(N2CCCC2)c(NS(=O)(=O)c2cccs2)c1,-0.637% (inactive)
24,O=C(Nc1ccc(F)cc1)C(=O)c1cn(CC(=O)N2CCOCC2)c2ccccc12,-0.305% (inactive)
25,COc1cccc(CN2CCNC(=O)C2CC(=O)N(C)CCc2ccccn2)c1 (stereo unspecified),43% (active)
26,CNC[C@H]1Oc2ccc(NC(=O)C3CCCCC3)cc2C(=O)N([C@H](C)CO)C[C@@H]1C,-0.27% (inactive)

row,Structure (SMILES),"activity (Tm shift, normalised)"
1,O=C(c1ccc2c(c1)N(Cc1ccc(F)cc1)C(=O)c1ccccc1S2(=O)=O)N1CCN(c2ccccn2)CC1,44.2% (active)
2,COc1cccc(S(=O)(=O)N2CCCCN3[C@H](CO)[C@H](c4ccc(-c5ccncc5)cc4)[C@H]3C2)c1,-0.25% (inactive)
3,COc1ccc(C2=NN(C(=O)c3ccccc3C(=O)O)C(c3ccccc3O)C2)cc1 (stereo unspecified),-0.24% (inactive)
4,COc1cccc(NC(=O)C[C@@H]2CC[C@H]3[C@@H](COc4ccc(NC(=O)C5CCOCC5)cc4C(=O)N3C)O2)c1,-0.165% (inactive)
5,O=C(C1CC1)N1CCCCN2[C@H](C1)[C@@H](c1ccc(-c3cccc(F)c3)cc1)[C@@H]2CO,-0.119% (inactive)
6,C/C(=N\OC(=O)c1ccccc1)c1c(C)nc2cc(C)ccn12,44.6% (active)
7,OCC1(Cc2ccccc2)CCN(Cc2cc3ccccc3o2)CC1,42.4% (inactive)
8,COC(=O)C1=C(N)Oc2c(oc(CO)cc2=O)C1c1c(F)cccc1Cl (stereo unspecified),43.6% (active)
9,COc1ccc(C(=O)CSc2nnnn2C)c(OC)c1,43% (active)
10,Cn1cc(-c2ccccc2)cc(C#N)c1=O,0.065% (inactive)
11,CC(C)Cn1c(N2CCN(C(=O)/C=C/c3ccccc3)CC2)nc2ccccc21,-0.183% (inactive)
12,O=C(Nc1ccc(Cl)cc1)C1c2cccc[n+]2CC(=O)N1Cc1ccc2c(c1)OCO2 (stereo unspecified),-0.124% (inactive)
13,CC(C)c1ccc(C2C(C#N)=C(N)Oc3c2oc(CO)cc3=O)cc1 (stereo unspecified),-0.049% (inactive)
14,C[C@@H]1CN([C@@H](C)CO)S(=O)(=O)c2ccc(-c3ccc(C#N)cc3)cc2O[C@H]1CN(C)Cc1ccccn1,-0.176% (inactive)
15,Cc1nnc(SC(C(=O)c2ccccc2)c2ccccc2)[nH]c1=O (stereo unspecified),0.339% (inactive)
16,CC(=O)c1ccccc1OCc1ccc(C(=O)c2ccccc2)cc1,-0.1% (inactive)
17,OCCC1CN(Cc2ccccc2-c2ccco2)CCN1Cc1ccsc1 (stereo unspecified),0.318% (inactive)
18,O=C(Nc1ccc(F)cc1)N1CCCCN2[C@H](CO)[C@H](c3ccc(-c4ccncc4)cc3)[C@@H]2C1,-0.055% (inactive)
19,CC1(C)CC(=O)C(C2c3ccccc3S(=O)(=O)c3ccccc32)C(=O)C1,42.9% (active)
20,O=C(c1cnn2ccccc12)N1CCc2ccccc21,-0.357% (inactive)
21,CN(C)C(=O)c1ccc(NC(=O)COC(=O)c2cc3c(s2)CCCCC3)cc1,0.188% (inactive)
22,O=[N+]([O-])c1ccc(N2CCOCC2)cc1,-0.032% (inactive)
23,Cc1cnc(C(=O)OCC(=O)NCCCc2ccccc2)cn1,0.133% (inactive)
24,Nc1nonc1-n1nnc(C(=O)N/N=C/C2CCCCC2)c1-c1ccccc1,0.34% (inactive)
25,CCS(=O)(=O)NCC[C@H]1CC[C@@H](NC(=O)Nc2cc(Cl)cc(Cl)c2)[C@@H](CO)O1,0.003% (inactive)
26,CCC(C)(C)NC(=O)C(c1cccc(OC)c1OC)N(CC(C)C)C(=O)CCC(=O)Nc1cc(C)on1 (stereo unspecified),43% (active)

row,Structure (SMILES),"activity (Tm shift, normalised)"
1,O=C(CN1CCCCCC1)NCCN1C(=O)S/C(=C\c2ccccc2Cl)C1=O,0.458% (inactive)
2,CN(C)CCNC(=O)Cc1ccc([N+](=O)[O-])cc1,0.505% (inactive)
3,COc1cc(NC(=O)c2cccs2)ccc1NC(=O)c1ccccc1Cl,1.14% (inactive)
4,COc1ccc2c3c(n(C)c2c1)[C@@H](CO)N(C(=O)NC1CCCC1)CC31CCN(C(C)=O)CC1,-0.236% (inactive)
5,O=C(C[C@@H]1C[C@@H]2c3cc(NC(=O)c4ccc5c(c4)OCO5)ccc3O[C@@H]2[C@H](CO)O1)NCCc1ccccc1,0.032% (inactive)
6,O=C(C[C@@H]1C=C[C@H](NC(=O)CN2CCOCC2)[C@@H](CO)O1)NC1CCC1,0.045% (inactive)
7,C[C@H]1CN([C@@H](C)CO)C(=O)c2cc(NC(=O)Cc3cn(C)c4ccccc34)ccc2O[C@@H]1CN(C)Cc1ccc(Cl)c(Cl)c1,0.161% (inactive)
8,C[C@H](CO)N1C[C@H](C)[C@H](CN(C)Cc2ccncc2)Oc2ncc(C#CCC3CCCCC3)cc2C1=O,-0.367% (inactive)
9,Cc1ccc(C(=O)NNC(=O)c2ccc3c(c2)OCCO3)cc1,-0.233% (inactive)
10,COc1ccc2c3c([nH]c2c1)[C@@H](CO)NCC31CN(S(=O)(=O)c2cccs2)C1,0.072% (inactive)
11,CCC(=O)N1C[C@@H](C)[C@@H](OC)CN(C)C(=O)c2ccc(NC(=O)C3CCCCC3)cc2OC[C@H]1C,0.107% (inactive)
12,O=C(CSc1nnc(-c2ccncc2)o1)Nc1cccc(Cl)c1,0.107% (inactive)
13,Cc1ccc(S(=O)(=O)N2CCCCC2)cc1C(=O)N(C)CC(=O)Nc1cccc(F)c1,-0.088% (inactive)
14,COc1ccccc1C(=O)Nc1ccc(Nc2ccccc2)cc1,-0.034% (inactive)
15,COc1ccc(OC)c(NC(=O)CSc2nc(-c3ccccc3)cc(=O)[nH]2)c1,-0.146% (inactive)
16,CN1c2ccc(-c3cccc(C#N)c3)cc2[C@@H]2[C@@H](CCN2C(=O)C2CCC2)[C@@H]1CO,-0.466% (inactive)
17,COc1ccc2c3c([nH]c2c1)[C@@H](CO)N(C(=O)Nc1ccc(F)cc1)CC31CN(S(C)(=O)=O)C1,-0.554% (inactive)
18,CCC(=O)N1C[C@@H](C)[C@@H](OC)CN(C)C(=O)c2ccc(NC(=O)c3ccccc3)cc2OC[C@H]1C,-0.17% (inactive)
19,COc1ccccc1C#Cc1cnc2c(c1)C(=O)N([C@@H](C)CO)C[C@@H](C)[C@@H](CN(C)C(=O)CN(C)C)O2,-0.154% (inactive)
20,COc1ccc(CNC(=O)C2CCCC2)cc1,-0.099% (inactive)
21,COc1ccc2c3c(n(C)c2c1)[C@H](CO)N(C)CC31CCN(C(=O)Nc2cccc(F)c2)CC1,0.13% (inactive)
22,O=C(Cc1ccccc1Cl)N1CCOCC1,-0.495% (inactive)
23,CC(C)Oc1ccccc1C(=O)NC(CO)C(=O)O (stereo unspecified),42.8% (inactive)
24,C[C@H]1CN([C@@H](C)CO)S(=O)(=O)c2ccc(-c3ccccc3F)cc2O[C@H]1CN(C)C(=O)C1CC1,0.047% (inactive)
